# Screening results (PubChem)
# Compounds with a hit are over-represented: about 0.99% of the library has one in this group of screens.
# TRPML1 blocker – inhibitors of human TRPML1 channel | Q9GZU1 | TRPML1-inducible cells, Ca2+ dye fluorescence, FDSS; hits give low values; inhibition of EC80 agonist-evoked calcium signal | activity change, negative = inhibition, % (concentration not given with the values) | hit rate 0.02% among 390,000 | AID 624415; in the data active = activity change below about -50%; inconclusive = between about -30% and that limit;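 also: stimulus is agonist 54-4 at its EC80 concentration; % is scaled to controls: 0 for no effect and ±100 for the full control effect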
#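 TRPML1-DL cells, Tet-induced overnight (~16 h, 37 °C) at 1,500 cells/well, were loaded with Ca8 no-wash dye plus quencher for 45-90 min at room temperature. Compounds were pinned during FDSS kinetic reading; agonist 54-4 at EC80 (4 uM final) then added.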
# TRPV1 agonist – human TRPV1 agonism; AID 540275; activation, % at 8.33 µM; hit rate 0.19% among 320,000; TRPV1-expressing cells, Fluo-8 calcium influx, agonist mode; in the data active = activation above about 80%; inconclusive = between about 30% and that limit; also: 0% is about no effect
# Target sequence (Q8NER1 whole entry, looked up): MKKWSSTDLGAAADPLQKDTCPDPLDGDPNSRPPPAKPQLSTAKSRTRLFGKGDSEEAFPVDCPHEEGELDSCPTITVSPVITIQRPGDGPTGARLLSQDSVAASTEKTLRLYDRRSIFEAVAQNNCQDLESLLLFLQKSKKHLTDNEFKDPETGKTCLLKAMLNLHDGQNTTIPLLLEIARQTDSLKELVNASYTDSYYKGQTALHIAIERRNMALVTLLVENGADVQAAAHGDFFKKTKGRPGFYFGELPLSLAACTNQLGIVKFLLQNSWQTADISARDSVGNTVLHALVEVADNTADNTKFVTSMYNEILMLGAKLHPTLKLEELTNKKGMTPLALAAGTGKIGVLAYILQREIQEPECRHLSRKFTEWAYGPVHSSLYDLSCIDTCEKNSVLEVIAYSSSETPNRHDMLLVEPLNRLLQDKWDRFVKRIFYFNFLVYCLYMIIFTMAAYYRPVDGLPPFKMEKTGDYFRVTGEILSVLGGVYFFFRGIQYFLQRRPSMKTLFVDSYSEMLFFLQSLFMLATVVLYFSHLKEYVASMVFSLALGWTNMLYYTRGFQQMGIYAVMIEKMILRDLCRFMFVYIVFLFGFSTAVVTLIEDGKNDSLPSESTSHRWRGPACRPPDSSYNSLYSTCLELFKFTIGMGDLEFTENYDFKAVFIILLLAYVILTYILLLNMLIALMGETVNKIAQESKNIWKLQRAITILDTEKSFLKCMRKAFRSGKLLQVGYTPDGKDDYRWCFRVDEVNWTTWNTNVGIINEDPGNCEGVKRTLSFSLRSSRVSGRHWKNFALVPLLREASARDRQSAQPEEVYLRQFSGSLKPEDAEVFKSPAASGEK
#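 Fluo-8 calcium influx in TRPV1-expressing cells, kinetic read (ex 480/em 520 nm). Compound added and read 3 min for agonist activity, followed by capsaicin at EC20 final and 2 min further read for enhancement.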
# TRHR ag – agonists of human TRH receptor. P34981. TRHR cells, calcium flux fluo-8, FDSS agonist mode. activation, % at 2 µM. hit rate 0.18% among 360,000. AID 493084; in the data active = activation above about 30%; also: 0% is about no effect
#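 Read-out: compound-evoked intracellular calcium rise in TRHR cells, fluo-8 dye, kinetic FDSS fluorescence at 1 s/cycle following a 10-cycle baseline. Cells cultured overnight before dye loading (30 min–1.5 h, RT).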
# TRPV1 PAM – human TRPV1 potentiation; Q8NER1; TRPV1-expressing cells, Fluo-8 calcium influx, capsaicin EC20 potentiation; potentiation, % at 8.33 µM; hit rate 0.02% among 320,000; in the data active = potentiation above about 80%; inconclusive = between about 30% and that limit; also: 0% is about no effect
#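 Cells expressing TRPV1 were dye-loaded with Fluo-8 and read kinetically: 10 s baseline, 3 min after compound (agonist portion), then 2 min after EC20 capsaicin (allosteric enhancer portion). Calcium-bound dye fluorescence at 480/520 nm.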
# TRPML1 ag – activates the human TRPML1 channel; TRPML1-expressing cells, Ca2+ dye fluorescence, FDSS; AID 624414; hit rate 0.12% among 410,000; Q9GZU1; activation, % (test concentration not listed); in the data active = activation above about 50%; inconclusive = mostly about 30% to 49%; also: 0% is about no effect
#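 Kinetic FDSS Ca2+ read in Tet-induced TRPML1-DL cells (ABD Ca8 dye plus quencher, 45-90 min RT loading): baseline, then compound, then 110 s agonist window; EC80 agonist 54-4 at 4uM final added afterwards for a 110 s antagonist window.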
# TRHR enhancer – TRH receptor (human) allosteric enhancement | P34981 | TRHR cells, fluo-8 calcium fluorescence, EC20 TRH enhancement | enhancement, % at 2 µM | hit rate 0.66% among 360,000; in the data active = enhancement above about 30%; also: 0% is about no effect
#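 Enhancer read-out: after compound pinning and an initial kinetic agonist-mode read, an EC20 of TRH (10 nM final) was injected and fluo-8 calcium signal (Ex 480/Em 530) followed at 1 s/cycle for 100 cycles in TRHR-expressing cells.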
# An asterisk follows results filed as active; ? = inconclusive; nt = not tested or not shown.
SMILES,TRPML1 blocker,TRPV1 agonist,TRHR ag,TRPV1 PAM,TRPML1 ag,TRHR enhancer
Cc1cc2c(s1)c1cnn(Cc3cccc([N+](=O)[O-])c3)c(=O)c1n2C,nt,nt,0,nt,nt,6
O=C1NNC(c2ccccc2)=N/C1=C\c1ccccc1Cl,-6,94*,1,-14,1,-1
CCOC(=O)c1c(C)c(C(=O)NCc2cccnc2)c(C)n1C,0,2,0,-8,1,-7
C/C(CC(=O)Nc1cc(C)ccn1)=N\NC(=O)c1ccccc1C,-11,6,0,7,61*,-4
COc1ccc(-n2nc3ccc(NC(=O)c4cccc(OCCC(C)C)c4)cc3n2)cc1,4,nt,2,nt,0,36*
Cc1ccccc1-c1nc(CS(=O)(=O)CC(=O)N2CCCCC2)c(C)o1,9,-5,0,-6,1,33*
N#C/C(=C\c1coc2ccccc2c1=O)C(N)=S,-14,-4,-1,?,-1,1
O=C(C[n+]1ccccc1Cl)c1cccc([N+](=O)[O-])c1,nt,nt,nt,nt,0,nt
CC1=CC2=NC(=O)/C(=C/c3coc4ccc(Cl)cc4c3=O)C(=N)N2O1,-8,nt,185*,nt,?,28
O=C(CSC1=NS(=O)(=O)c2ccccc21)Nc1ccccc1,7,3,1,-5,1,11
Brc1ccc[n+](CCc2ccccc2)c1,nt,nt,nt,nt,0,nt
O=S(=O)(c1ccccc1)C1CON(Cc2ccccc2)C1c1ccccc1 (stereo not given),13,16,1,-11,1,14
O=C1C=CC(=O)N1Nc1ccc(Br)cc1,2,-3,1,11,0,33*
c1ccc(-c2csc(N3CCN(c4ccccn4)CC3)n2)cc1,4,101*,0,-5,0,12
COc1ccc(OC(=O)COc2ccc(Cl)cc2)cc1,3,0,1,-3,1,39*
O=C(c1ccccc1)N1N=C(C(F)(F)F)CC1(O)c1ccccc1 (stereo not given),nt,22,-2,-4,nt,38*
Cc1cccc(C)c1NC(=O)c1ccc(-c2ccc(Cl)cc2Cl)o1,64,-2,1,5,3,-3
CC(C)CN1C(=O)c2ccc(NC(=O)c3cccs3)cc2C1=O,-8,?,1,-12,1,38*
C/C(=C\C(=O)c1ccc(Br)cc1)NCc1ccc(C)cc1,11,-1,0,12,0,40*
Cc1cc(CNC(=S)Nc2ccc(Br)cc2Cl)nn1C,19,94*,-1,-22,1,22
COc1ccccc1NS(=O)(=O)c1ccc(NC(=O)c2ccncc2)cc1,-7,0,1,4,0,38*
NC(=O)c1oc2ccccc2c1NC(=O)c1nc2ccccc2s1,15,0,1,6,-1,5
Cc1ccc2c(c1)Cc1c(nc(-c3ccc(F)cc3)nc1SCC(=O)N1CCCCC1)O2,18,nt,1,nt,0,33*
Cc1ccccc1SCCNC(=O)c1ccccc1Br,37,?,-1,-3,2,33*
CCCN1C(=O)/C(=C/c2ccc(N3CCCC3)c(C)c2)NC1=S,-4,nt,nt,nt,67*,nt
SMILES,TRPML1 blocker,TRPV1 agonist,TRHR ag,TRPV1 PAM,TRPML1 ag,TRHR enhancer
O=S(=O)(c1ccccc1)N1CCSC1c1ccco1 (stereo not given),2,4,0,-2,0,34*
CCN1C(=NCc2ccc(OC)cc2)N[C@@H](c2ccccc2)[C@H](C(=O)OC)[C@H]1C,34,2,0,?,0,31*
C/C(=C\C(=O)c1ccc(Br)cc1)NCc1ccccc1,3,2,1,11,2,7
CC(=O)N(c1ccc2ccccc2c1)C1SC(=O)N(c2cccc(C)c2)C1=O (stereo not given),nt,nt,nt,nt,0,nt
Cc1cc(C=O)cc(C)c1[N+](=O)[O-],nt,nt,nt,nt,-1,nt
CCOC(=O)c1nc(-c2ccccc2)oc1N(C)C,-2,3,0,0,1,30*
Cc1cccc(NC(=O)CCNS(=O)(=O)c2ccc(Cl)cc2)c1,-7,15,0,-1,0,20
CC(C)(C)OC(=O)[C@H](Cc1ccccc1)NC(=O)c1nc[nH]c1C(=O)NCC(=O)OCc1ccccc1,-12,?,0,-1,3,14
Cc1cccc(N(C(=O)c2csnn2)C(C(=O)NC2CCCCC2)c2ccccn2)c1C (stereo not given),-7,2,-1,17,1,38*
COc1ccc(N=CC2=C(O)CC(C)(C)CC2=O)cc1,15,2,0,-2,-1,38*
NC(=S)NNC(=O)C12CC3CC(CC(C3)C1)C2,-5,?,32*,-9,17,-10
CC(C)CNc1ncnc2oc(-c3ccco3)c(-c3ccco3)c12,nt,nt,nt,nt,-1,nt
CCOc1ccc2noc3c2c1C(=O)c1ccccc1-3,-1,?,46*,-13,2,1
Cc1[nH]c2ccccc2c1C(=O)C(=O)NC1CC(=O)N(c2ccccc2)C1 (stereo not given),-2,nt,0,nt,-1,-3
Cc1ccc(S(=O)(=O)Nc2ccc(Cl)cc2)cc1NC(=O)c1cc2c(s1)CCCC2,4,-3,0,12,3,32*
CC(C)(C)c1cc(CCC(=O)NCc2ccncc2)cc(C(C)(C)C)c1O,-4,91*,0,-12,0,8
COC(=O)c1cc(NC(=O)c2cccc(Cl)c2)c(=O)oc1/C=C/Nc1cc(C)cc(C)c1,nt,19,38*,29,nt,-3
Cc1ccc(-n2c(-c3ccco3)nc3c(cnn3-c3ccccc3Cl)c2=O)cc1,-3,nt,0,nt,-1,-8
COCCCc1cc(F)c(S(=O)(=O)N2CCN(S(=O)(=O)c3ccc4c(c3)OCCO4)CC2)cc1F,nt,nt,2,nt,nt,-1
CN(C)c1ccc(/C=C/c2cc3ccccc3cn2)cc1,nt,nt,nt,nt,-1,nt
CC(C)(C)C(=O)Cn1ncc(Cl)c(Cl)c1=O,-6,4,0,-4,0,32*
Cc1cccc(-n2c(C)nnc2SCC(=O)NC(C)c2ccco2)c1 (stereo not given),nt,nt,nt,nt,1,nt
Cc1cccc(Cn2nnc(C(=O)Nc3cc(C)ccc3C)c2N)c1,4,nt,0,nt,-1,-10
